Screens from PubChem BioAssay.
This is a sample that favours compounds with a hit; in the whole collection about 3.5% have one here.
FBW7 act – FBW7 E3 ligase activators, primary screen, biochemical, AlphaScreen, human | F-box/WD repeat-containing protein 7 (Homo sapiens), Q969H0 | normalized activity (activation), % at 26.1 µM | AID 1259310, 2017 | 0.13% of 650,000 active | AlphaScreen FBW7–phospho-cyclin E peptide binding, activator screen; in the data active = normalized activity above about 1.9%;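 also: purified mutant Fbw7 with reduced substrate affinity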
GPR151 ag – activators of human GPR151, primary screen, cell-based, PathHunter beta-arrestin, luminescence | PathHunter beta-arrestin GPR151 cells | activation, % at 11.2 µM | 1% of 650,000 active | AID 1508602, 2020; in the data active = activation above about 4.9%
Target sequence (Q8TDV0 whole entry, looked up): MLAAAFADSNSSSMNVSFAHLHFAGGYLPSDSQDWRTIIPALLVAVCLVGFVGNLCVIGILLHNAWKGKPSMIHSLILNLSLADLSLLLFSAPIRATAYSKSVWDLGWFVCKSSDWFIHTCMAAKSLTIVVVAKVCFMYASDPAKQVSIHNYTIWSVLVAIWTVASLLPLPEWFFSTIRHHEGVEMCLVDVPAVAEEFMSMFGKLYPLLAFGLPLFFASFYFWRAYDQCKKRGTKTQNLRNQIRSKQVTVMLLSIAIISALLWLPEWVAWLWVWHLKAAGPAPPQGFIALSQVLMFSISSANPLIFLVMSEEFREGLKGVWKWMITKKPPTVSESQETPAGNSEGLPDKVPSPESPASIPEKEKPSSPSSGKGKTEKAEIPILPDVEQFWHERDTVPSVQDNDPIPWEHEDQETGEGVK
TEAD-YAP block – TEAD-YAP interaction inhibition, primary screen, TEAD-YAP interaction inhibitor project, luminescence, HEK-TIYL cells | TEAD-Gal4/YAP UAS-luciferase luminescence | 1.4% of 640,000 active | inhibition, % at 9.12 µM; in the data active = inhibition above about 32%
MITF inh – MITF inhibitors, primary screen, biochemical, AlphaScreen, human. AlphaScreen MITF homodimerization, bead proximity signal. inhibition, % at 2.6 µM. 0.91% of 650,000 active; in the data active = inhibition above about 50%
Hits are given with their value; i = inactive.

SMILES	FBW7 act	GPR151 ag	TEAD-YAP block	MITF inh
COCC1CCN(c2nc3nonc3nc2NCc2cccs2)CC1	i	i	i	i
COCCCn1c(C)cc(C(=O)CSc2ncnc3sccc23)c1C	i	i	43	i
Cc1ccc(OCC(=O)Nc2cccc(C(=O)O)c2)cc1	i	i	69	i
Cc1cnc(Cl)nc1NCCc1ccc(O)cc1	i	i	i	i
Cc1ccc2c(c1)CC(c1nc3ccc(-c4cn[nH]c4)cc3c(=O)[nH]1)CO2 (stereo unspecified)	i	i	i	i
CCOc1ccc(S(=O)(=O)N2c3ccc(C)cc3C(C)=CC2(C)C)cc1	i	i	64	i
CN(C(=O)CCCN1C(=O)c2ccccc2C1=O)C1CC(C)(C)N(C)C(C)(C)C1	i	i	i	i
CCOc1cccc(=O)c2c(C)n(-c3cccc([N+](=O)[O-])c3)c(C)c12	i	i	i	i
Nc1cccc(-c2nc3cc(S(=O)(=O)c4ccc5oc(-c6cccc(N)c6)nc5c4)ccc3o2)c1	i	i	i	i
CC(C)N1CCc2c(sc(NC(=O)c3cc4ccccc4oc3=O)c2C(N)=O)C1	i	i	62	i
O=C1NC2(CCN(C(=O)c3cccc4cccnc34)CC2)Oc2ccccc21	22.6	i	i	i
Cc1cc(C)cc(NC(=O)c2cc3ccccc3o2)c1	i	i	i	i
CC(C)n1c(SCc2ccccc2Cl)nc2c1c(=O)[nH]c(=O)n2C	i	i	43.4	i
COC(=O)c1ccc2c(=O)n(Cc3ccco3)c(SCC(=O)Nc3cccc(OC)c3)nc2c1	i	i	i	i
Cc1ccc(S(=O)(=O)Nc2c(C)cc(O)c(S(=O)(=O)c3ccc(C)cc3)c2C)cc1	i	i	i	i
CN(C)c1ccc(N=Cc2ccccc2)cc1	i	i	i	i
O=C(Nc1ccc(O)cc1C(=O)O)c1ccc([N+](=O)[O-])cc1	i	i	i	52
C=CCOc1ccc(/C(O)=C2\C(=O)C(=O)N(c3nc(C)c(C(=O)OCC)s3)C2c2ccc(OC)c(OC)c2)c(C)c1 (stereo unspecified)	i	i	i	i
CN(C)c1ccc(C2OCC3(CO2)SC(=O)NC3=O)cc1 (stereo unspecified)	4.9	i	i	i
COc1ccc(-c2cc3ccccc3oc2=O)cc1N	i	i	33	i
COC(=O)c1ccc(C(=O)OC)c(NC(=O)c2cc(-c3ccc(C)cc3)nc3ccccc23)c1	i	i	i	i
COc1ccc2oc(-c3ccc(Cl)cc3)cc(=O)c2c1	i	i	i	i
COc1ccc(-c2nnc3n2N=C(c2ccc(C)cc2)CS3)cc1OC	i	i	52.1	i
Clc1cccc(-c2cnc3ccc(NCCc4cccnc4)nn23)c1	2.0	i	94	i
c1ccc2c(c1)Cn1nc(-c3c[nH]c4ccccc34)nc1-2	i	i	77	i
SMILES	FBW7 act	GPR151 ag	TEAD-YAP block	MITF inh
Cc1ccc(/C=C/C(=O)c2ccc(O)cc2)cc1	i	i	46.6	i
c1cnc2ccc(Nc3nc(Nc4ccc(N5CCOCC5)cc4)c4ncn(-c5ccsc5)c4n3)cc2c1	i	i	38	i
Fc1ccccc1CSc1nnnn1-c1ccccc1F	2.3	i	i	i
Cn1nnc2c(N3CCN(S(=O)(=O)c4ccccc4Cl)CC3)ncnc21	i	i	38.0	i
COc1ccc(-c2nc(NCCN(C(C)C)C(C)C)c3ncn(C(C)C)c3n2)cc1	i	i	39	i
Cc1cccc(N2C(=O)C(=O)/C(=C(/O)c3ccccc3)C2c2ccc(N(C)C)cc2)c1 (stereo unspecified)	i	i	i	i
Nc1c(C(=O)c2cccs2)sc2nc3c(c(-c4ccc(Cl)cc4)c12)CCC3	i	i	i	i
Cc1cc(S(=O)(=O)NCc2ccncc2)c(C)cc1Cl	i	i	i	i
O=C(Nc1ccc(Oc2ccc([N+](=O)[O-])c3cnccc23)cc1)c1ccco1	i	i	39	i
C=CCn1c(SCc2c(C)noc2C)nc2scc(C3CC3)c2c1=O	i	i	50	i
CCC(=O)N(CCCO)Cc1cc2ccc(C)cc2[nH]c1=O	i	i	36	i
Cc1ccnc(NC(=O)c2cc3ccccc3o2)c1	i	i	56	i
O=C(CCSc1ccc(Cl)cc1)Nc1nc(-c2ccccn2)cs1	i	i	34	i
O=C1CC2(CCCC2)CC(=O)N1Cc1ccc(Cl)cc1	i	i	i	i
Cc1ccc(-c2cn3c(n2)sc2cc(C)ccc23)cc1	i	i	78	i
N#Cc1c(NC(=O)c2cc([N+](=O)[O-])ccc2Cl)sc2c1CCCC2	i	i	49	i
COc1ccc(-c2nc(Nc3ccc(N4CCOCC4)cc3)c3ncn(-c4ccsc4)c3n2)cc1	i	i	38.3	i
O=S(=O)(NCCN1CCCCCC1)c1cccc2nsnc12	i	i	i	i
CCOC(=O)c1cccc(C(=O)NC2=NN(c3ccccc3)C(=O)C2)n1	51	i	i	i
COc1ccccc1-c1cc2ccccc2oc1=O	i	i	i	i
CC(=O)Nc1ccc(C2C3=C(COC3=O)Nc3cc4c(cc32)OCO4)cc1 (stereo unspecified)	i	i	i	i
COc1cncc(-c2cncc(-c3ccccc3N(C)C)n2)c1	i	i	36	i
Cc1ccc(NC(=O)CCC(=O)OC2CCC(C(C)(C)C)CC2)cc1 (stereo unspecified)	i	i	i	i
CCN1C=CC(=C2C(=O)c3ccccc3C2=O)C=C1	i	i	95	i
CN1C(=O)C(=Cc2ccccc2OCC(=O)O)C(=O)N(C)C1=S	i	i	i	72.1
SMILES	FBW7 act	GPR151 ag	TEAD-YAP block	MITF inh
Cc1cc(C(=O)NN)c2ccccc2n1	i	i	43.6	i
O=C(N/N=C/c1c(O)ccc2ccccc12)c1[nH]ncc1Br	i	i	42	i
Cc1ccc(S(=O)(=O)NCCOC23CC4CC(CC(C4)C2)C3)cc1C	i	i	i	i
COc1cc(/C=C2\SC(N)=NC2=O)ccc1OC(=O)c1ccc(Cl)cc1	i	i	i	i
NC(=O)c1ccccc1Nc1ccnc(Nc2ccc(N3CCNCC3)cc2)c1	i	i	i	i
CCc1cc(Br)ccc1NC(=O)CN1C(=O)C2C3CCC(C3)C2C1=O (stereo unspecified)	i	i	i	i
COc1ccccc1NC(=O)C1=C(C)Nc2nc(-c3cccnc3)nn2C1c1ccccc1 (stereo unspecified)	i	i	i	i
Cc1ccc(NC(=O)CSc2nc(=O)n(CCCN3CCOCC3)c3c2CCC3)cc1	i	i	i	i
O=C(COc1ccccc1F)Nc1cc(-c2ccccc2)nn1CCO	i	i	i	i
CC1CCCC(NC(=O)C2N(CCCN3CCCCC3)C(=O)C3C(C(=O)Nc4ccc(F)c(Cl)c4)C4C=CC32O4)C1C (stereo unspecified)	i	i	i	i
